This is one part of a sample in which hits are shown more often than they occur.
TbPYK inhibitor: blocks Trypanosoma brucei pyruvate kinase. 410,000 tested, 0.12% active. TbPYK enzyme, Kinase-Glo Plus ATP luminescence, 45 min. Potency, µM (series often up to 76.8 µM), actives largely listed as inhibitors. Q57TT1. AID 624173; further: nearly all actives have a fitted effect of over 50% in size
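ADP (130 uM final) triggers the TbPYK reaction after compound addition; incubation is 45 min at room temperature. Kinase-Glo Plus is then added and luminescence imaged. Normalized data are fitted to concentration-effect curves.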
CHX counter: counter-screen hit for Shiga toxin inhibitors, cycloheximide; cell reporter, cycloheximide protein synthesis inhibition counterscreen; max response, %; 300,000 tested, 12% active; AID 2314; in the data active means max response mostly above about 13%, no sharp cut-off; inactive means mostly below about 14%; further: read at 38.3 µM for the half of the compounds with a filed dose
Shiga inhibitor: blocks Shiga toxin action in Vero cells; Vero cells, Shiga toxin protein synthesis inhibition reporter; inhibition, % at 38.7 µM; 290,000 tested, 9.2% active; AID 2315; in the data active means inhibition mostly above about 28%, no sharp cut-off; inactive means mostly below about 43%
LmPK inhibitor: inhibitors of Leishmania mexicana pyruvate kinase | Q27686 | purified LmPK, Kinase-Glo ATP luminescence, 1 h | Potency, µM (series often up to 57.5 µM), hits mostly inhibitors | 290,000 tested, 0.37% active
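Purified LmPK (0.1 nM) with 0.5 mM PEP and 0.1 mM ADP in imidazole buffer pH 7.2 with MgCl2/KCl, 1 h at room temperature. ATP formed was read by luciferase luminescence and normalized to no-enzyme and uninhibited controls.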
RE007 growth inh: less growth of the S. pombe RE007 Vpr strain | Potency, µM (highest dose often 92.2 µM), usual class: inhibitors | S. pombe RE007 Vpr strain, BacTiter-Glo ATP luminescence, 24 h | 360,000 tested, 0.21% active | AID 651644; active means well fitted falling curve with a large enough effect; inconclusive means small, poorly fitted or top-dose-only effect; inactive means no such curve, though single readings can be large or run the other way; further: nearly all actives have a fitted effect of over 50% in size
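Fission yeast RE007 carrying one integrated HIV-1 vpr copy, seeded at OD 0.01 in PMG+AL medium with 23 nL pinned compound. Grown 24 h at 30 degrees; viability read by BacTiter-Glo luminescence after 5 min.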
Giardia FBPA inh-1: Giardia lamblia aldolase inhibition; A8B2U2; purified Giardia FBPA; Potency, µM (highest dose often 59.6 µM), hits mostly inhibitors; 290,000 tested, 0.71% active; AID 2451; further: nearly all actives have a fitted effect of over 55% in size
Target sequence (A8B2U2 whole entry, looked up): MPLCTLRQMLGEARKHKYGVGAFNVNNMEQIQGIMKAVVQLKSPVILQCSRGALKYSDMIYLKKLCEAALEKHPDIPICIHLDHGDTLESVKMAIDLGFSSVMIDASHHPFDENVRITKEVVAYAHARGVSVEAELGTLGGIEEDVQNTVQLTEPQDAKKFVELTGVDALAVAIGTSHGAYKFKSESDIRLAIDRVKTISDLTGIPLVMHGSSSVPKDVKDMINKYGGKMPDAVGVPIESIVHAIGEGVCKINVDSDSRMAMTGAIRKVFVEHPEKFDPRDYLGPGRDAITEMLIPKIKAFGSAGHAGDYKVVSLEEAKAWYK
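40 nM FBPA preincubated 10 min at RT with compound (up to 57.5 uM final), then substrate plus GAPDH/TPI/NAD/arsenate coupling and diaphorase/resazurin added. Fluorescence read after 20 min at RT, 525/598 nm.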
Giardia growth: blocks growth of Giardia lamblia trophozoites. 1,500 tested, 5% active. Giardia lamblia trophozoite growth inhibition. Potency, µM (highest dose often 57.5 µM), usual class: inhibitors. AID 2785. shares compounds with Giardia FBPA inh-1;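 further: trophozoites exposed to compound for 48 h at 37 °C; nearly all actives have a fitted effect of over 70% in size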
Mammal cell tox: toxic to mammalian cells in Giardia aldolase counter-screen; shares compounds with Giardia FBPA inh-1; mammalian cell viability counter-screen, qHTS; 1,500 tested, 4% active; AID 2786; Potency, µM (series often up to 57.5 µM), hits mostly inhibitors;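 further: Chinese hamster ovary cells used as mammalian cytotoxicity surrogate; viability measured as cellular ATP by luminescence; compound exposure lasted 48 h before reading; nearly all actives have a fitted effect of over 60% in size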
Giardia FBPA inh-2: confirmation of Giardia fructose-bisphosphate aldolase inhibitors. shares compounds with Giardia FBPA inh-1. purified Giardia aldolase enzyme activity, qHTS. Potency, µM (top dose mostly 57.5 µM), most hits filed as inhibitors. 1,500 tested, 5% active. AID 2787; further: nearly all actives have a fitted effect of over 45% in size
Rabbit aldolase: selectivity test for Giardia aldolase inhibitors: rabbit aldolase | shares compounds with Giardia FBPA inh-1 | Rabbit muscle FBPA enzyme inhibition, selectivity counter-screen | Potency, µM (series often up to 57.5 µM), hits mostly inhibitors | 1,500 tested, 4% active | AID 2794; further: nearly all actives have a fitted effect of over 60% in size
Target sequence (P00883 whole entry, looked up): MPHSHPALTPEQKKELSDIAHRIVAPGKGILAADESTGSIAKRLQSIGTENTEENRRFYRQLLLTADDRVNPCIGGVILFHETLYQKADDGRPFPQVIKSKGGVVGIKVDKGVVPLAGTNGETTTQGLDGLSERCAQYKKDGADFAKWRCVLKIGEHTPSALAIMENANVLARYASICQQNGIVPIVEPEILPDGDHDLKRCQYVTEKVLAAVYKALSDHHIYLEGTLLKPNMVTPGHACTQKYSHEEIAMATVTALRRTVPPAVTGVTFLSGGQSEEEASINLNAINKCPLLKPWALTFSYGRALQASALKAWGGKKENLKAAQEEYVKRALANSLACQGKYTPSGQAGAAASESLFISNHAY
GAPDH counter: counter-screen for Giardia aldolase inhibitors: GAPDH coupling enzyme. shares compounds with Giardia FBPA inh-1. GAPDH coupling enzyme counterscreen, biochemical, qHTS. Potency, µM (highest dose often 57.5 µM), most hits filed as inhibitors. 1,500 tested, 6% active; further: nearly all actives have a fitted effect of over 55% in size
Numbers stand for hits; 0 = inactive; ? = inconclusive; - = no result given; [ ] = dose if it differs, or a comment. Unless noted, the call rests on the fitted dose curve; in most records, active means well fitted curve in the direction sought with a large enough effect; inconclusive means small, poorly fitted or top-dose-only effect, or another doubt; inactive means no such curve, though single readings can be large; an effect the other way counts as inactive or inconclusive.

SMILES	TbPYK inhibitor	CHX counter	Shiga inhibitor	LmPK inhibitor	RE007 growth inh	Giardia FBPA inh-1	Giardia growth	Mammal cell tox	Giardia FBPA inh-2	Rabbit aldolase	GAPDH counter
Cc1ccc(NC(=O)C(=O)NCC(c2cccnc2)N2CCN(Cc3ccccc3)CC2)cc1F (stereo unspecified)	0	-	-	-	-	-	-	-	-	-	-
[N-]=C=C1C(=O)NC(=O)C([n+]2ccc(-c3ccncc3)cc2)C1c1ccccc1C(F)(F)F (stereo unspecified)	0	0	0	0	0	14µM	0	?	?	?	6.5µM
CCc1nc(C)ccc1OCC(=O)NCCCN(C)C	0	0	0	0	0	13µM	0[10.4 µM]	0	0	0	0
Cc1cc(N)ccc1-n1nc2ccccc2n1	0	-	-	-	?	-	-	-	-	-	-
C=CCn1c(-c2ccc(F)cc2)n[nH]c1=S	0	0	0	0	0	?	-	-	-	-	-
COc1ccc(-n2nc3ccc(NC(=O)COc4ccc(C)c(C)c4)cc3n2)cc1	0	-	-	-	-	-	-	-	-	-	-
CCn1ncc(Br)c1C(=O)Nc1sc2c(c1C(N)=O)CCC2	0	0	0	0	0	0	-	-	-	-	-
CCSc1ncccc1C(=O)N[C@@H](CCSC)C(=O)OC	0	0	0	0	0	0	-	-	-	-	-
Cc1ccc(-c2csc(NC(=S)NC(=O)c3ccco3)n2)cc1	0	0	0	0	0	0	-	-	-	-	-
CCOC(=O)c1[nH]c(C)c(CCC(=O)Nc2ccccc2OCC)c1C	0	-	-	-	-	-	-	-	-	-	-
COC(=O)[C@@]1(C)C=C[C@@H](Cc2ccccc2)N1C	-	-	-	-	-	0	-	-	-	-	-
CCN(CC)CCN(Cc1cc2cc3c(cc2[nH]c1=O)OCCO3)C(=S)NCC1CCCO1 (stereo unspecified)	0	0	0	0	0	7.9µM	0	0	0	0	0
COCCOC(=O)c1c(N)n(Cc2ccco2)c2nc3ccccc3nc12	0	0	0	0	0	7.1µM	0	0	0	0	0
Cc1cc(C(=O)N/N=C/c2ccc(O)c([N+](=O)[O-])c2)n[nH]1	0	0	0	0	0	0	-	-	-	-	-
C=C1CCC[C@]2(C)C[C@H]3OC(=O)C(CNCCN(CC)CC)[C@H]3CC12 (stereo partly specified)	0	0	0	0	0	16µM	?	0	0	0	0
COC(=O)C1CC(=O)N(c2ccc(OCc3ccccc3Cl)cc2)C1 (stereo unspecified)	0	0	-	0	0	0	-	-	-	-	-
COCCn1c(C)c(C)c2c(NCCc3ccccc3)ncnc21	0	25	67	0	0	28µM	0	?	0	0	0
CC(=O)C[C@H](O)CC(=O)[C@H]1OC(=O)CCCCCCCc2ccccc21	0	-	-	-	0	-	-	-	-	-	-
Cc1ccc(S(=O)(=O)N(C)C)cc1NC(=O)c1c(-c2c(F)cccc2Cl)noc1C	0	0	0	0	0	0	-	-	-	-	-
Cc1cccc(C(=O)NC(=S)NNC(=O)c2ccccc2Cl)c1	0	0	0	0	0	?	0	0	0	0	0
CC(=O)N1CCN(Cc2nc3cc(NC(=O)COc4cccc(C)c4)ccc3n2C)CC1	0	0	0	0	0	20µM	?	0	0	0	0
Cc1ccc(OCc2n[nH]c(=S)n2-c2ccccc2)cc1C	?	0	0	?	0	0	-	-	-	-	-
NNc1n[nH]c(=S)n1N	0	40	63	0	0	1.8µM	0	0	16µM	18µM	18µM
CC(=O)Nc1ccc(S(=O)(=O)NNC(=S)NCC2CCCO2)cc1 (stereo unspecified)	0	0	0	0	0	13µM	0	0	0	0	0
Cc1ccc(NC(=S)Nn2cnnc2)c(C)c1	-	0	0	0	-	13µM	0	0	0	0	0
SMILES	TbPYK inhibitor	CHX counter	Shiga inhibitor	LmPK inhibitor	RE007 growth inh	Giardia FBPA inh-1	Giardia growth	Mammal cell tox	Giardia FBPA inh-2	Rabbit aldolase	GAPDH counter
O=C(CC1C(=O)OCC2CCCCN21)Nc1ccccc1C(F)(F)F (stereo unspecified)	0	0	0	0	0	22µM	0	0	0	0	0
COc1cc(/C=N/Nc2nc(=O)[nH]nc2C)cc([N+](=O)[O-])c1O	0	25	57	0	0	20µM	?	0	0	0	0
O=C(Cc1ccc(-c2ccccc2)cc1)NCCS(=O)(=O)N1CCN(c2ccccc2F)CC1	0	-	-	-	-	-	-	-	-	-	-
CCOC(=O)c1cnc(-c2ccccc2O)nc1Cl	0	36	70	0	0	20µM	?	0	?	?	?
C=CCn1c(-c2ccoc2)n[nH]c1=S	?	0	0	0	0	2.5µM	?	0	0	0	0
O=C(Nc1n[nH]c(=S)s1)c1ccco1	?	0	0	0	0	7.1µM	0	0	40µM	0	0
Cc1ccc2c(c1)c(=O)c(C(=O)c1ccncc1)cn2CC(=O)Nc1ccccc1Cl	0	-	-	-	-	-	-	-	-	-	-
CCOC(=O)c1ccccc1NC(=O)COC(=O)c1cc([N+](=O)[O-])ccc1N1CCOCC1	0	-	-	-	0	-	-	-	-	-	-
COc1ccc(NC(C)=O)cc1S(=O)(=O)Nc1ccc(OCc2ccccc2)cc1	0	0	0	0	0	-	-	-	-	-	-
C=CCn1c(-c2ccncc2)n[nH]c1=S	?	0	0	0	0	2.5µM	0	0	0	0	0
C=CCc1cc(OC)ccc1OCCCCn1cncn1	0	0	0	0	0	32µM	?	0	0	0	0
CCCN(CC(=O)Nc1ccccc1C)C(=O)/C=C/c1ccc(OC)c(OC)c1	0	-	-	-	0	-	-	-	-	-	-
O=C(Oc1ccccc1)N1CCCC1	0	0	0	0	0	0	-	-	-	-	-
O=C1CC(=O)N(c2ccccc2)C(=O)N1	0	-	-	-	0	-	-	-	-	-	-
Cc1n[nH]c(=O)nc1N/N=C/c1ccc(O)c([N+](=O)[O-])c1	0	0	0	?	0	18µM	14µM	0	0	0	0
Cn1c(CN2CCCC2)nc2cc(NC(=O)COc3ccccc3)ccc21	0	0	0	0	0	0	-	-	-	-	-
COc1ccc(N=C2C(=Nc3ccc(OC)cc3)N(c3ccc(N(C)C)cc3)C(=S)N2c2ccc(OC)cc2)cc1	0	0	0	0	0	0	-	-	-	-	-
CC(=O)N1CCN(C(=O)COC(=O)c2ccc(S(C)(=O)=O)cc2)CC1	0	-	-	-	0	-	-	-	-	-	-
CCOc1ccccc1/C=N/NC(=O)c1nnn(-c2nonc2N)c1CN1CCCCCC1	0	-	-	-	0	-	-	-	-	-	-

Screening results deposited in PubChem by National Center for Advancing Translational Sciences (NCATS).
